# Experimental data as given in the supplement of paper PMC8728848.
# The sample as a whole holds a higher share of the strongest signals than the screen did.
# B1: PfulAvr4 (Pseudocercospora fuligena) (protein)
# chain: HHHHHHDYKDDDDKTYVQDKTPAFVCPAADIKTTKCLGPKDCLYPSPKTCNGYIQCSPADDSYLTGIIHEMPCPSGLLWNDNKKWCDWPENTTCGLVKSAGATEVDATKQGPTPGKYHG
# Columns and labels:
# Assay in all cases: glycan array binding signal (z-score within array); higher = stronger binding
# Conditions in all cases: glycan notation: IUPAC condensed, linker removed
# [1] = biological target: Fuc(a1-2)Gal(b1-3)GalNAc(b1-3)Gal
# In short: (§1)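 The binding signal is a Z-score computed within each array and averaged over linkers. Arrays of the same protein sequence at different concentrations or buffers were also averaged together. Data originate from 3228 arrays in the Consortium for Functional Glycomics database, kept only where the protein sequence was available.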
# [2] = biological target: Fuc(a1-2)Gal(b1-3)[Fuc(a1-4)]GlcNAc(b1-2)Man(a1-3)[Fuc(a1-2)Gal(b1-3)[Fuc(a1-4)]GlcNAc(b1-2)Man(a1-3)]Man(b1-4)GlcNAc(b1-4)GlcNAc
# In short: as §1
# [3] = biological target: Fuc(a1-2)Gal(b1-3)[Fuc(a1-4)]GlcNAc(b1-3)[Gal(b1-4)GlcNAc(b1-6)]Gal(b1-4)Glc
# In short: as §1
# [4] = biological target: Fuc(a1-2)Gal(b1-4)GlcNAc(b1-3)[Fuc(a1-3)[Gal(b1-4)]GlcNAc(b1-6)]Gal(b1-4)Glc
# In short: as §1
# [5] = biological target: Fuc(a1-2)Gal(b1-4)[Fuc(a1-3)]GlcNAc
# In short: as §1
# [6] = biological target: Fuc(a1-2)Gal(b1-4)[Fuc(a1-3)]GlcNAc(b1-2)[Fuc(a1-2)Gal(b1-4)[Fuc(a1-3)]GlcNAc(b1-4)]Man(a1-3)[Fuc(a1-2)Gal(b1-4)[Fuc(a1-3)]GlcNAc(b1-2)Man(a1-6)]Man(b1-4)GlcNAc(b1-4)GlcNAc
# In short: as §1
# [7] = biological target: Fuc(a1-2)[Gal(a1-3)]Gal(b1-3)GlcNAc(b1-2)Man(a1-3)[Fuc(a1-2)[Gal(a1-3)]Gal(b1-3)GlcNAc(b1-2)Man(a1-6)]Man(b1-4)GlcNAc(b1-4)GlcNAc
# In short: as §1
# [8] = biological target: Fuc(a1-2)[Gal(a1-3)]Gal(b1-4)GlcNAc(b1-6)GalNAc
# In short: as §1
# [9] = biological target: Fuc(a1-2)[GalNAc(a1-3)]Gal
# In short: as §1
# [10] = biological target: Fuc(a1-2)[GalNAc(a1-3)]Gal(b1-3)GalNAc(a1-3)[Fuc(a1-2)]Gal(b1-4)GlcNAc
# In short: as §1
# [11] = biological target: Fuc(a1-2)[GalNAc(a1-3)]Gal(b1-3)GlcNAc(b1-3)GalNAc
# In short: as §1
# [12] = biological target: Fuc(a1-2)[GalNAc(a1-3)]Gal(b1-4)GlcNAc
# In short: as §1
# [13] = biological target: Fuc(a1-2)[GalNAc(a1-3)]Gal(b1-4)GlcNAc(b1-3)[Fuc(a1-2)[GalNAc(a1-3)]Gal(b1-4)GlcNAc(b1-6)]GalNAc
# In short: as §1
# [14] = biological target: Fuc(a1-2)[GalNAc(a1-3)]Gal(b1-4)GlcNAc(b1-6)GalNAc
# In short: as §1
# [15] = biological target: Fuc(a1-2)[GalNAc(a1-4)]Gal(b1-4)GlcNAc
# In short: as §1
# [16] = biological target: Gal(a1-3)Gal(b1-4)GlcNAc
# In short: as §1
# [17] = biological target: Gal(b1-2)Gal
# In short: as §1
# [18] = biological target: Gal(b1-3)GalNAc(b1-3)Gal(a1-4)Gal(b1-4)Glc
# In short: as §1
# [19] = biological target: Gal(b1-3)GlcNAc(b1-2)Man(a1-3)[GlcNAc(b1-4)][Gal(b1-3)GlcNAc(b1-2)Man(a1-6)]Man(b1-4)GlcNAc(b1-4)GlcNAc
# In short: as §1
# [20] = biological target: Gal(b1-3)GlcNAc(b1-3)GalNAc
# In short: as §1
# [21] = biological target: Gal(b1-3)[Fuc(a1-4)]GlcNAc(b1-2)Man(a1-3)[Gal(b1-3)[Fuc(a1-4)]GlcNAc(b1-2)Man(a1-6)]Man(b1-4)GlcNAc(b1-4)[Fuc(a1-6)]GlcNAc
# In short: as §1
# [22] = biological target: Gal(b1-3)[Neu5Ac(a2-6)]GalNAc
# In short: as §1
# [23] = biological target: Gal(b1-4)GalNAc(b1-3)[Fuc(a1-2)]Gal(b1-4)GlcNAc
# In short: as §1
# [24] = biological target: Gal(b1-4)GlcNAc(b1-2)Man(a1-3)[Man(a1-6)]Man(b1-4)GlcNAc(b1-4)GlcNAc
# In short: as §1
# [25] = biological target: Gal(b1-4)GlcNAc(b1-2)Man(a1-6)[GlcNAc(b1-2)Man(a1-3)]Man(b1-4)GlcNAc(b1-4)GlcNAc
# In short: as §1
# [26] = biological target: Gal(b1-4)GlcNAc(b1-3)Gal(b1-3)GlcNAc
# In short: as §1
# [27] = biological target: Gal(b1-4)GlcNAc(b1-3)Gal(b1-4)GlcNAc(b1-2)[Gal(b1-4)GlcNAc(b1-3)Gal(b1-4)GlcNAc(b1-6)]Man(a1-6)[Gal(b1-4)GlcNAc(b1-3)Gal(b1-4)GlcNAc(b1-2)Man(a1-3)]Man(b1-4)GlcNAc(b1-4)GlcNAc
# In short: as §1
# [28] = biological target: Gal(b1-4)GlcNAc(b1-3)Gal(b1-4)GlcNAc(b1-2)[Gal(b1-4)GlcNAc(b1-3)Gal(b1-4)GlcNAc(b1-6)]Man(a1-6)[Gal(b1-4)GlcNAc(b1-3)Gal(b1-4)GlcNAc(b1-2)Man(a1-3)]Man(b1-4)GlcNAc(b1-4)[Fuc(a1-6)]GlcNAc
# In short: as §1
# [29] = biological target: Gal(b1-4)GlcNAc(b1-3)Gal(b1-4)GlcNAc(b1-3)Gal(b1-4)GlcNAc(b1-3)Gal(b1-4)GlcNAc(b1-3)Gal(b1-4)GlcNAc(b1-2)Man(a1-3)[Gal(b1-4)GlcNAc(b1-3)Gal(b1-4)GlcNAc(b1-3)Gal(b1-4)GlcNAc(b1-3)Gal(b1-4)GlcNAc(b1-3)Gal(b1-4)GlcNAc(b1-2)Man(a1-6)]Man(b1-4)GlcNAc(b1-4)[Fuc(a1-6)]GlcNAc
# In short: as §1
# [30] = biological target: Gal(b1-4)GlcNAc(b1-3)[GlcNAc(b1-6)]Gal(b1-4)GlcNAc
# In short: as §1
binder,measurement,setting,value
B1,glycan array binding signal (z-score),[1],-0.098
same,glycan array binding signal (z-score),[2],1.42
same,glycan array binding signal (z-score),[3],-0.112
same,glycan array binding signal (z-score),[4],-0.102
same,glycan array binding signal (z-score),[5],-0.091
same,glycan array binding signal (z-score),[6],0.683
same,glycan array binding signal (z-score),[7],-0.05
same,glycan array binding signal (z-score),[8],-0.112
same,glycan array binding signal (z-score),[9],-0.132
same,glycan array binding signal (z-score),[10],1.31
same,glycan array binding signal (z-score),[11],-0.06
same,glycan array binding signal (z-score),[12],-0.151
same,glycan array binding signal (z-score),[13],-0.133
same,glycan array binding signal (z-score),[14],-0.129
same,glycan array binding signal (z-score),[15],-0.135
same,glycan array binding signal (z-score),[16],-0.07
same,glycan array binding signal (z-score),[17],-0.01
same,glycan array binding signal (z-score),[18],-0.044
same,glycan array binding signal (z-score),[19],0.682
same,glycan array binding signal (z-score),[20],-0.105
same,glycan array binding signal (z-score),[21],0.612
same,glycan array binding signal (z-score),[22],0.215
same,glycan array binding signal (z-score),[23],-0.141
same,glycan array binding signal (z-score),[24],1.71
same,glycan array binding signal (z-score),[25],-0.136
same,glycan array binding signal (z-score),[26],-0.04
same,glycan array binding signal (z-score),[27],1.38
same,glycan array binding signal (z-score),[28],-0.13
same,glycan array binding signal (z-score),[29],0.048
same,glycan array binding signal (z-score),[30],1.21
